High-throughput results (PubChem)
Only some compounds are listed: those with a hit (about 0.38% of all), similar ones and a draw of the others.
Cdc42 wt GTP = changes GTP binding to wildtype human Cdc42 | P60953 | GST-Cdc42 beads, Bodipy-GTP binding, flow cytometry; actives lie on both sides | percent activity (GTP binding), % at 10 µM | 190,000 tested, 0.2% active;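 active = percent activity GTP binding at least 20 points away from the 100% baseline, either down as inhibitor or up as activator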;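 note: median bead fluorescence of bound Bodipy-FL-GTP at 100 nM; below 100% means less GTP binding so inhibitor and above means activator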
Target sequence (P60953 whole entry, looked up): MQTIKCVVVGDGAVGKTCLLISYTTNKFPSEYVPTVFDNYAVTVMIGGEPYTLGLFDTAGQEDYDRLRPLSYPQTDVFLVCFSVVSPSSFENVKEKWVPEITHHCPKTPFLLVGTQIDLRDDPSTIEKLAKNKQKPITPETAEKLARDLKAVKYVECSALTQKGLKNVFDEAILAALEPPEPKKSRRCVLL
HRas wt GTP = changes GTP binding to wildtype human HRas; AID 759; GST-Ras wt beads, Bodipy-FL-GTP binding, flow cytometry; actives lie on both sides; 190,000 tested, 0.14% active; GTP binding activity, % at 10 µM; P01112;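 active = GTP binding activity at least 20% away from the 100% baseline, either lowered as inhibitor or raised as activator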
Target sequence (P01112 whole entry, looked up): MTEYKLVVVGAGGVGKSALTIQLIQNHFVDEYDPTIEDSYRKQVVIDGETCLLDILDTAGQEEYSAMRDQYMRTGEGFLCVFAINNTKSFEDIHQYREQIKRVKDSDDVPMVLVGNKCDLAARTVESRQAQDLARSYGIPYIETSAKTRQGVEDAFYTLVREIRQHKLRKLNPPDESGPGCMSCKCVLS
Rac1 mut GTP = human Rac1 activated mutant GTP binding change; P63000; GST-Rac1 activated beads, fluorescent GTP binding, flow cytometry; actives lie on both sides; 100% means binding = to untreated wells; percent activity (GTP binding), % at 10 µM; 190,000 tested, 0.11% active;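 active = GTP binding at least 20 percentage points away from the 100% baseline, in either direction, so actives lie on both sides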
Rac1 wt modul = alters GTP binding to wildtype human Rac1; GST-Rac1 beads, fluorescent GTP binding, flow cytometry; actives lie on both sides; 0 = cold GTP competed, 100 = untreated; GTP binding activity (% of control), % at 10 µM; 190,000 tested, 0.27% active; AID 757;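 active = GTP binding activity at least 20 points away from the 100% control level, either lower or higher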
Rab2 wt GTP = changes GTP binding to wildtype dog Rab2A, up or down | P61105 | GST-Rab2 wt beads, Bodipy-GTP binding, flow cytometry | AID 760 | 190,000 tested, 0.19% active | GTP binding activity, % at 10 µM;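 active = GTP binding activity at least 20 points away from 100%, either lowered or raised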
Rab7 wt GTP bind = modulators of GTP binding to dog Rab7 wildtype GTPase | GST-Rab7 beads, fluorescent GTP binding, flow cytometry; actives lie on both sides; untreated = 100%, excess cold GTP = 0% | GTP binding activity (percent of control), % at 10 µM | 190,000 tested, 0.055% active;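 active = fluorescent GTP binding to Rab7 beads changed by at least 20 points from the 100% baseline, either direction, mostly lower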;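 note: median green fluorescence of bound Bodipy-FL-GTP per Rab7 bead population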
Each line names hits and unclear results; the compound was inactive in the other large screens; [ ] = remark or other dose.

N#C/C(=C/c1ccc(O)c([N+](=O)[O-])c1)C(=O)Nc1ccccc1	Cdc42 wt GTP 79, Rac1 wt modul 77
O=C(O)CC/C(=C\c1ccccc1[N+](=O)[O-])c1nc2ccccc2s1	Cdc42 wt GTP 73, Rac1 mut GTP 74, Rab2 wt GTP 76
CCc1sc(C(=O)Nc2ccccc2N2CCOCC2)cc1C	none
O=c1cnc2cc([N+](=O)[O-])ccc2[nH]1	none
Cc1ccccc1OCCSc1nnc(-c2cccnc2)n1N	none
COc1cccc2sc(Nc3nc(-c4ccccn4)cs3)nc12	Rac1 wt modul 79
CCN(CC)c1ccc(-c2nn3c(-c4cccnc4)nnc3s2)cc1	Cdc42 wt GTP 72, HRas wt GTP 73, Rab2 wt GTP 73
N#CCCN(/N=C/c1cccnc1)C1=NS(=O)(=O)c2ccccc21	none
CCOC(=O)c1nc(Nc2ccc(C(C)=O)cc2)c2ccccc2n1	Rac1 wt modul 78
COc1ccc(-c2cc(=O)c3c(O)c(OC)c(O)cc3o2)cc1	none
Cc1ccc(/C(N)=N/OC(=O)CCC2CCCCC2)cc1	Rac1 wt modul 133[activator]
O=C(N/N=C/c1ccccc1)c1ccc(OCc2ccccc2)cc1	none
O=C(NNC(=O)C(c1ccccc1)c1ccccc1)c1ccccn1	none
c1ccc(Cn2c(NCc3ccncc3)nc3ccccc32)cc1	none
O=c1[nH]c2ccccc2c2nc3ccccn3c12	none
Cc1nc(-c2ccccc2)sc1C(=O)NN	Cdc42 wt GTP 125[activator], Rac1 wt modul 128[activator], Rab2 wt GTP 120[activator]
COc1ccc(/C(N)=N/O)c(OC)c1	none
c1ccc(Nc2nc(-c3ccccn3)cs2)cc1	none
O=c1cc(-c2ccccc2)n(S(=O)(=O)c2ccccc2)o1	none
CC(C)Cc1csc(NC(=O)c2ccc(Cl)cc2)c1C(=O)O	none
O=C(Nc1cccc(-c2ccc3nncn3n2)c1)c1ccco1	Rac1 wt modul 77
COc1ccc([N+](=O)[O-])cc1NC(=S)NC(NC(=O)Cc1ccc(OC)c(OC)c1)C(Cl)(Cl)Cl (centres undefined)	Cdc42 wt GTP 54, HRas wt GTP 57, Rac1 mut GTP 79, Rac1 wt modul 74, Rab2 wt GTP 55
COc1ccc2ccccc2c1/C=N/NC(=S)Nc1cc(S(=O)(=O)N2CCOCC2)ccc1N1CCOCC1	none
O=C(NCc1ccco1)C(=O)NCC(c1ccco1)N1CCOCC1 (centres undefined)	none
O=C(O)Cn1ncn(-c2ccc(OC(F)(F)F)cc2)c1=O	none
O=C(OCc1ccccc1)c1cccnc1Cl	none
Cc1nnc2ccc(-c3cccc(NC(=O)c4ccc(Br)o4)c3)nn12	Rac1 wt modul 79
Cc1cc(NN)nc2ccc(Cl)cc12	none
O=C(Cn1nc2ccccc2n1)N/N=C/c1cc([N+](=O)[O-])ccc1O	Cdc42 wt GTP 70, HRas wt GTP 73, Rac1 mut GTP 79, Rac1 wt modul 61, Rab2 wt GTP 70
COc1c(C)cc(Br)cc1C(=O)O	Rac1 wt modul 120[activator]
Cc1ccc(S(=O)(=O)N2CCCCC2)cc1NC(=O)C1CCCO1 (centres undefined)	none
Cc1ccc(-n2c(=O)cc(N3CCc4ccccc4C3)[nH]c2=O)cc1	Rac1 wt modul 126[activator]
CCCCn1c(SCC(=O)c2ccccc2)nc2c1c(=O)[nH]c(=O)n2C	Cdc42 wt GTP 38, HRas wt GTP 41, Rac1 mut GTP 36, Rac1 wt modul 33, Rab2 wt GTP 36, Rab7 wt GTP bind 21
Cc1cc(C)cc(OCC(=O)Nc2nonc2NC(=O)COc2cc(C)cc(C)c2)c1	none
O=c1nc2c(O)cccn2c2c1c(=O)[nH]c1ccccc12	Cdc42 wt GTP 70, HRas wt GTP 59, Rac1 mut GTP 77, Rac1 wt modul 61, Rab2 wt GTP 62
O=C(CCCN1C(=O)/C(=C/c2ccccc2Cl)SC1=S)NNC(=O)c1ccccc1Cl	none
C/C=C/c1ccccc1OCc1ccc(C(=O)O)o1	Cdc42 wt GTP 161[activator], HRas wt GTP 145[activator], Rac1 mut GTP 146[activator], Rac1 wt modul 194[activator], Rab2 wt GTP 149[activator], Rab7 wt GTP bind 134[activator]
CC1=NC(=O)C(N=Nc2ccccc2C(=O)O)N1c1ccccc1 (centres undefined)	Rac1 wt modul 79
COCCNc1nc2c(c(=O)n(Cc3ccc(OC)cc3)c(=O)n2C)n1C	none
Cn1c(=O)n(Cc2ccc(F)cc2)c(=O)c2c1nc1n2CCN1Cc1ccco1	Rac1 wt modul 75, Rab2 wt GTP 77
O=C(O)c1ccccc1OCc1ccccc1Br	Cdc42 wt GTP 139[activator], HRas wt GTP 122[activator], Rac1 mut GTP 126[activator], Rac1 wt modul 142[activator], Rab2 wt GTP 129[activator], Rab7 wt GTP bind 120[activator]
OCCC1CN(Cc2cn[nH]c2C2CCCCC2)CCN1C1CCCCC1 (centres undefined)	none
COc1ccc(NC(=S)N2CCC(c3nc4ccccc4o3)CC2)c(OC)c1	none
CC(C)NC(=S)N=Nc1c(O)[nH]c2ccc([N+](=O)[O-])cc12	Cdc42 wt GTP 68, HRas wt GTP 72, Rac1 wt modul 62, Rab2 wt GTP 68
CC(C)(C)OC(=O)N[C@@H](Cc1ccccc1)c1nnc(S(=O)(=O)Cc2cccc(F)c2)o1	Rab7 wt GTP bind 79
Cc1ccc(S(=O)(=O)/N=C(\N)Nc2nc(C)c3ccccc3n2)cc1	none
O=C(CSc1ccc2nnc(-c3ccccn3)n2n1)Nc1nccs1	Cdc42 wt GTP 65, HRas wt GTP 68, Rac1 mut GTP 73, Rac1 wt modul 54, Rab2 wt GTP 62
NS(=O)(=O)c1ccc(N2N=C(c3ccccc3)CC2c2cccc(F)c2)cc1 (centres undefined)	Cdc42 wt GTP 61
Nc1nonc1-c1nc2ccccc2n1CC(=O)N/N=C/c1ccc(-c2ccccc2C(=O)O)o1	Rac1 wt modul 77
CC1(C)N=C(N)NC(Nc2ccccc2Cl)=N1	none
Cc1cc(C(=O)N=Nc2c(O)n(C(C)C)c3ccccc23)n[nH]1	none
NC(=O)C1CCN(C(=S)NCCc2ccccc2)CC1	none
CCC(=O)N1CCc2cc(Br)cc(S(=O)(=O)N(C)c3ccc(OC)cc3OC)c21	none
C(#Cc1ccccc1)C[N+]1(CC#Cc2ccccc2)CCCC1	none
